Calls of active or inactive are those of the source. Unless noted, no rule for the calls is given here.

Assay [1] relates to Wnt5a (protein binding on small-molecule microarray). The experiment in a line: Wnt5a binders on small-molecule microarray, primary screen, biophysical, 635/667 nm fluorescence (AID 1142).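 Also: fluorescence read at 667 nm with signal to noise per printed feature.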 The following applies: 635 nm fluorescence, higher = more signal.
Assay [2] can be described thus: cell viability in Huh7 cells, primary screen, cytotoxicity control for HCV replication inhibitor project, CellTiter-Glo luminescence, basal, 48 h (AID 1143).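 Also: Huh7 hepatoma cells carrying a hepatitis C replication reporter with no stimulus; test concentration not given here.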 The conditions noted are these: Huh7 HCV replicon, higher = more signal, called active from +8 up or from −8 down.
Assay [3] can be described thus: P. aeruginosa biofilm formation inhibitors, primary screen, PAO1 strain, BacTiter-Glo luminescence, LB-PBS (AID 1144). The conditions noted are these: 12 h, higher = more signal.
A short description of assay [4]: CREB reporter modulators without forskolin, primary screen, cell-based, PC12, CRE-LacZ reporter, unstimulated (AID 1145). The conditions noted are these: no forskolin, luminescence, 4.5 h, higher = more signal, called active from +8 up or from −8 down.
Assay [5] is described as follows: CREB reporter modulators under forskolin, primary screen, cell-based, PC12, CRE-LacZ reporter, forskolin-stimulated (AID 1146).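 Also: PC12 cells with 6xCRE LacZ reporter stimulated by forskolin 10 µM; beta-galactosidase reporter signal reflecting CREB driven transcription.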 The conditions noted are these: luminescence, 4.5 h, higher = more signal, called active from +8 up or from −8 down.
The target of assay [6] is Streptavidin (Streptomyces avidinii) (UniProt P22629). Briefly: streptavidin binders on small-molecule microarray, primary screen, artefact control for SMM compound annotation, biophysical, 635/667 nm fluorescence (AID 1147).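 Also: signal reflects streptavidin binding to arrayed compounds as a control protein.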 The following applies: streptavidin binding, higher = more signal.
A short description of assay [7]: small-molecule binders of probe aInhba, primary screen, biochemical, small-molecule microarray, 635/667 nm fluorescence (AID 1148).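 Also: score merges 667nm spot fluorescence with signal-to-noise for antibody binding to printed compounds.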 The following applies: higher = more signal.
Assay [8] has as its target Torsin-1A (Homo sapiens) (UniProt O14656). The experiment in a line: torsin A binders from cell lysate, primary screen, small-molecule microarray, wild-type, 635/667 nm (AID 1149). The following applies: COS7 hTOR1A-WT lysate, 635 nm fluorescence, higher = more signal.
Assay [9] shares this target. Briefly: small-molecule binders of mutant TOR1A in lysate, primary screen, cell lysate, small-molecule microarray, COS7 lysate, 635/667 nm fluorescence (AID 1150).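 Also: score pools 667 nm emission and signal to noise measuring lysate protein binding.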 The conditions noted are these: COS7 hTOR1A mutant lysate, 635 nm fluorescence, higher = more signal.
Assay [10] deals with Sonic hedgehog protein (Shh). Briefly: small-molecule binders of Shh protein, primary screen, biochemical, small-molecule microarray, 635/667 nm fluorescence (AID 1151).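 Also: Shh protein binding to compounds spotted on small-molecule microarray slides; score combines spot fluorescence intensity with signal-to-noise across triplicate slides.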 The conditions noted are these: small-molecule microarray binding, 635 nm fluorescence; higher = more signal.
Assay [11] is described as follows: E. coli DRC41 culture turbidity changes, primary screen, E. coli filamentation inducer project, strain DRC41, OD650, 48 h (AID 1152).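 Also: E. coli MC1000 strain DRC41 lacking acrAB efflux pump and sulA.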 The conditions noted are these: E. coli DRC41 (acrAB sulA), higher = more signal, called active from +8 up or from −8 down.
Assay [12] is described as follows: small-molecule binders of probe aLefty1, primary screen, biochemical, small-molecule microarray, 635/667 nm fluorescence (AID 1153).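 Also: score merges spot fluorescence with signal-to-noise ratio from the scanned slide images.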 The conditions noted are these: higher = more signal.
A short description of assay [13]: PSAC antagonists in infected red cells, primary screen, cell-based, P. falciparum Indochina, OD700, 1 h (AID 1154). The conditions noted are these: P. falciparum Indochina infected RBC osmotic lysis, higher = more signal, called active from +8 up or from −8 down.
The nature of assay [14]: PSAC antagonists in infected red cells, primary screen, cell-based, P. falciparum Indochina, OD700, 2 h (AID 1155).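 Also: lysis reports solute entry through the parasite surface anion channel PSAC; channel blockers reduce lysis of infected cells.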 The following applies: P. falciparum Indochina infected erythrocytes, osmotic lysis OD700; higher = more signal, called active from +8 up or from −8 down.
Assay [15] is described as follows: osmotic lysis modulators in infected erythrocytes, primary screen, PSAC antagonist project, cell-based, P. falciparum Indochina, OD700, 3 h (AID 1156). The following applies: higher = more signal, called active from +8 up or from −8 down.
Assay [16] can be described thus: PSAC antagonists in infected red cells, primary screen, cell-based, P. falciparum Indochina, OD700, 18 h (AID 1157). The following applies: P. falciparum Indochina infected erythrocytes, osmotic lysis OD700, 18 h; higher = more signal, called active from +8 up or from −8 down.
The nature of assay [17]: modulators of S6 phosphorylation in cells, primary screen, cell-based, A549, cytoblot, luminescence, serum-stimulated (AID 1158).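 Also: serum-stimulated A549 lung adenocarcinoma cells; signal is phosphorylated S6 detected by cytoblot immunostaining with HRP secondary.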 The following applies: A549 phospho-S6 cytoblot, 5 h, higher = more signal.
Assay [18] concerns the target NADPH oxidase 2 (Homo sapiens) (UniProt P04839). Briefly: NOX2-dependent H2O2 signal modulators, primary screen, NOX inhibitor project, cell-based, HEK293-NOX2, PMA-stimulated, Amplex Red fluorescence (AID 1159). Also: test concentration not given here. The conditions noted are these: 45 min, higher = more signal, called active from +8 up or from −8 down.
For assay [19], the target named is NADPH oxidase 4 (Homo sapiens) (UniProt Q9NPH5). The experiment in a line: NOX4-dependent H2O2 signal modulators, primary screen, NOX inhibitor project, cell-based, HEK293-NOX4, tetracycline-induced, Amplex Red fluorescence (AID 1160). The following applies: 45 min, higher = more signal, called active from +8 up or from −8 down.
The target of assay [20] is NADPH oxidase 5 (Homo sapiens) (UniProt Q96PH1). The experiment in a line: NOX5-dependent H2O2 signal modulators, primary screen, NOX inhibitor project, cell-based, HEK293-NOX5, Amplex Red fluorescence (AID 1161). The following applies: HEK293-NOX5, ionomycin, 45 min, higher = more signal.
Chain of NADPH oxidase 5 (Homo sapiens) (Q96PH1 whole entry, looked up): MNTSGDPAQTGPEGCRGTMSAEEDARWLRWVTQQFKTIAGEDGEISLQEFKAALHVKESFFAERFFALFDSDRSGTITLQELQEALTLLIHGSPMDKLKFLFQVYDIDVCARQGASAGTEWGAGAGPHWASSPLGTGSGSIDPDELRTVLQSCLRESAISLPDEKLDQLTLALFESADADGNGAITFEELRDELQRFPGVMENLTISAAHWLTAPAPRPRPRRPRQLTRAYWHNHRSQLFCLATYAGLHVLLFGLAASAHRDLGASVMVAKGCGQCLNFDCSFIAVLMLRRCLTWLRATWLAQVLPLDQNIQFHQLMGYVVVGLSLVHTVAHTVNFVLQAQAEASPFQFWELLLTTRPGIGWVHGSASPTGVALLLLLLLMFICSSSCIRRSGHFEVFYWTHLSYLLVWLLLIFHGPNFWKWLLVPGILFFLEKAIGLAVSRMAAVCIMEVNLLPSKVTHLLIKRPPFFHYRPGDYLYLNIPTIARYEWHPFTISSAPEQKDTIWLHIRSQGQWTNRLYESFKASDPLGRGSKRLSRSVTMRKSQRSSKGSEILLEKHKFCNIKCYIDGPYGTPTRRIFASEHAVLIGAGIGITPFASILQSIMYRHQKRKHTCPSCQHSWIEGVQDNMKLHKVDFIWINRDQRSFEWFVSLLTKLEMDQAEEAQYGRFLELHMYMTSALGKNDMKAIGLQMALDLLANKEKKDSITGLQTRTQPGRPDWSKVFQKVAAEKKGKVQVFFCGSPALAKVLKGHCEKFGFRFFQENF

Chain of NADPH oxidase 2 (Homo sapiens) (P04839 whole entry, looked up): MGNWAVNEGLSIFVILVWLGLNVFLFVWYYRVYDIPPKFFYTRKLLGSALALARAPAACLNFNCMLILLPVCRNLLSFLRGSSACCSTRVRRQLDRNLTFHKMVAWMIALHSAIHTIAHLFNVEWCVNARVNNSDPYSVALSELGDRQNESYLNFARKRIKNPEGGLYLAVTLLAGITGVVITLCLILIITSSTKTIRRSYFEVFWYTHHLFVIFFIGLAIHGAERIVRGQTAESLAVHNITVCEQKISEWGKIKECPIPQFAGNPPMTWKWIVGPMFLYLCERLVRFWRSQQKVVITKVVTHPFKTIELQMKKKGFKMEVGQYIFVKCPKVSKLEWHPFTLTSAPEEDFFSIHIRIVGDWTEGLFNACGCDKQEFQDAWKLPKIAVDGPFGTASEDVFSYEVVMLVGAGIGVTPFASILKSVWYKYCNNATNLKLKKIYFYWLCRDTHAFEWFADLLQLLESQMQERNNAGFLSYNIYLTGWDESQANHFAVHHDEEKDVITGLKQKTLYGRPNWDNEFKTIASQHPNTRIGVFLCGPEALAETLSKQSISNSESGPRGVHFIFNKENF
Chain of Streptavidin (Streptomyces avidinii) (P22629 whole entry, looked up): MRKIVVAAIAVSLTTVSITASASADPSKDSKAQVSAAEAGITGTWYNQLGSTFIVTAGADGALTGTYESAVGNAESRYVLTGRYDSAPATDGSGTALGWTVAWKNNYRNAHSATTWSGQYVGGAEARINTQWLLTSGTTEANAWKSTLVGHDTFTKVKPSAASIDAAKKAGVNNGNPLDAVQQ
Chain of NADPH oxidase 4 (Homo sapiens) (Q9NPH5 whole entry, looked up): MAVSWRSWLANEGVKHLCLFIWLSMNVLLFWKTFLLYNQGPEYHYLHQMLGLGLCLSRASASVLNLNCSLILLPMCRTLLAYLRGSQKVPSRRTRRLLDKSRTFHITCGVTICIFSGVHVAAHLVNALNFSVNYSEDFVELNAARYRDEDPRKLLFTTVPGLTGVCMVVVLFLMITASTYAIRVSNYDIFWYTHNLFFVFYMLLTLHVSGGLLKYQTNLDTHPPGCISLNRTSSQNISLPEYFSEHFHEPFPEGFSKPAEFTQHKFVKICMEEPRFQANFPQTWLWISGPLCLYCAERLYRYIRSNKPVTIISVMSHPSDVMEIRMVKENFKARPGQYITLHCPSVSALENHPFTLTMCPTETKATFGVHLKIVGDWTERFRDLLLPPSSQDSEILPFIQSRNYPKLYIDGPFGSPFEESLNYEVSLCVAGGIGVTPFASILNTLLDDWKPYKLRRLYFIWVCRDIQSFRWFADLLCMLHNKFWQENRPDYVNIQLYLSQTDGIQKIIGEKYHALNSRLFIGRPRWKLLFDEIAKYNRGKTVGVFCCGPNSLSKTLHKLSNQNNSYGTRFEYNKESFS
Chain of Torsin-1A (Homo sapiens) (O14656 whole entry, looked up): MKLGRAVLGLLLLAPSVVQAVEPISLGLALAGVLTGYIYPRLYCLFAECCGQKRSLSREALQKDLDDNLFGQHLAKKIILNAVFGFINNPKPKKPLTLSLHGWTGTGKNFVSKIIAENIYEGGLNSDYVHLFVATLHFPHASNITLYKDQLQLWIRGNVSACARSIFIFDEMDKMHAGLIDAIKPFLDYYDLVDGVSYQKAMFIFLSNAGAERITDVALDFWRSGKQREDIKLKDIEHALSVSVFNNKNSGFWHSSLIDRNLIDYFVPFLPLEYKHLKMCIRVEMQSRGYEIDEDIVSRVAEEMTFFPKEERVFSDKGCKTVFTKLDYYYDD

Turning to `COC(=O)[C@@]1(Cc2ccc(OC)cc2)[C@H]2c3cc(C(=O)N4CCCC4)n(CCc4c[nH]c5ccc(O)cc45)c3C[C@H]2CN1C(=O)c1ccccc1`, the composite z-score was 0.431 in [1]; 0.971 in assay [6]; 0.192 in [7]; 0.132 in the assay with Torsin-1A (Homo sapiens) [8]; 0.318 with Torsin-1A (Homo sapiens) [9]; -0.229 in assay [10]. The same compound came in with a composite z-score in assay [12] of 0.302. Moreover, the z-score in assay [2] is -0.759 (inactive); in [3] it was 0.34 (inactive); in [4], 0.587 (inactive); in assay [5], -0.397 (inactive); in assay [11] it was -0.0255 (inactive); in assay [13], 8.22 (active). Besides, the z-score in assay [14] is 0.847 (inactive); in [15] it was 1.27 (inactive); in [16] it was 1.11 (inactive); in [17], -0.029; in assay [18], -0.648 (inactive); in assay [19] it was -6.51 (inactive). In assay [20], this compound registered a z-score of -3.5.

As to `C#CCN([C@@H](Cc1ccccc1)C(=O)OC)[C@@H](/C=C/C1CC1)[C@H](O)Cc1ccccc1`, the composite z-score in [1] is -0.476; in assay [6] it was -0.676; in assay [7] it was -0.157; in the assay with Torsin-1A (Homo sapiens) [8] it was 0.239; with Torsin-1A (Homo sapiens) [9] it was -0.211; in assay [10], 0.314. This compound came in with a composite z-score in [12] of -0.0538. For the same compound, the z-score is -3.22 (inactive) in [2]; 0.398 (inactive) in assay [3]; 1.67 (inactive) in [4]; -0.0949 (inactive) in [5]; -0.634 (inactive) in [11]; 1.09 (inactive) in [13]. Besides, the z-score in assay [14] was 0.443 (inactive); in assay [15] it was -0.0572 (inactive); in assay [16] it was -0.307 (inactive); in [17], -0.169; in assay [18], -0.284 (inactive); in assay [19] it was -0.417 (inactive). The compound further registered a z-score in [20] of -2.34.

`CCOC(=O)[C@@H]1CCCCN1C(=O)C(=O)OC`: the composite z-score in assay [1] is 0.214; in [6] it was -0.0957; in [7], 0.0118; in the assay with Torsin-1A (Homo sapiens) [8] it was 0.188; with Torsin-1A (Homo sapiens) [9] it was -0.144; in assay [10] it was 0.901. For the same compound, the composite z-score in assay [12] is -0.0515. Further, the z-score in assay [2] is 0.474 (inactive); in assay [3] it was 0.594 (inactive); in assay [4], 0.362 (inactive); in assay [5], 1.56 (inactive); in assay [11], -0.446 (inactive); in assay [13], -1.11 (inactive). Moreover, the z-score in [14] was -0.164 (inactive); in [15] it was -0.306 (inactive); in assay [16], -0.262 (inactive); in assay [17] it was -0.523; in assay [18], 0.296 (inactive); in [19] it was -0.28 (inactive). Further, the z-score in [20] stood at 0.153.

Regarding `CCOC(=O)C=Cc1cccc(C)c1O`, the composite z-score was -0.0909 in assay [1]; -0.259 in assay [6]; -0.0375 in assay [7]; 0.299 with Torsin-1A (Homo sapiens) [8]; 0.777 with Torsin-1A (Homo sapiens) [9]; 0.219 in [10]. The composite z-score in [12] is -0.0011. The z-score is -4.73 (inactive) in assay [2]; -1.02 (inactive) in assay [3]; 0.472 (inactive) in assay [4]; -0.631 (inactive) in assay [5]; -0.718 (inactive) in assay [11]; 9 (active) in assay [13]. For the same compound, the z-score in assay [14] is -0.0712 (inactive); in [15] it was 0.193 (inactive); in assay [16], -2.11 (inactive); in assay [17], 1.52; in assay [18] it was -5.05 (inactive); in [19], -4.89 (inactive). The same compound displayed a z-score in assay [20] of -4.98.

The record behind these values is PubChem BioAssay.
